Source: PubChem BioAssay (NCATS)
“And” between values parts separate entries of the source, which are not always exact repeats. Equal values may be shown once. A number with no mark means an inactive call. Results filed as inconclusive are left out. Entries that show only a call come without a potency. The source made the active and inactive calls. Unless noted, calls come from the whole dose curve; as a rule, active = well fitted curve in the direction sought with a large enough effect; inconclusive = small, poorly fitted or top-dose-only effect, or another doubt; inactive = no such curve, though single readings can be large; an effect the other way counts as inactive or inconclusive.

Experiments:
[1] = Cell Viability - BJ (AID 421; calls by dose curve;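 note: potency is the fitted concentration of half-maximal effect; cells exposed to compound for 40 hours at 37 °C before readout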); details: BJ fibroblast viability, qHTS
Outline: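 Cytotoxicity in human BJ foreskin fibroblasts is scored as loss of cellular ATP after a 40-hour exposure, measured by luciferase luminescence. Controls are DMSO and 100 uM tamoxifen.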

[2] = Cell Viability - Jurkat (AID 426;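 active = dose-dependent loss of cell ATP signal giving a full or clear fitted curve, ranked by lower potency value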;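 note: potency is the fitted concentration of half-maximal effect; cells exposed to compound for 40 hours at 37 °C before ATP read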); details: qHTS
Outline: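 Seed 5000 Jurkat E6-1 cells/well; add compound; incubate 40 hr at 37 °C; add CellTiter-Glo; wait 20 min at room temperature; read luminescence. Fit concentration-response with Hill equation for AC50.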

[3] = Cell Viability - Hek293 (AID 427;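 active = compounds whose dose-response curve shows a full or clear partial loss of cell viability, called from curve shape rather than a numeric limit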;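 note: potency is the fitted concentration of half-maximal effect; cells exposed to compound for 40 hours at 37 °C before reading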); details: qHTS
Outline: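 qHTS, human embryonic kidney (adenovirus-transformed) cells; 40 hr cpd, 37 °C; CellTiter-Glo ATP luminescence. Norm: DMSO = 0, 100 uM tamoxifen = 100% inhibition. Hill-fit AC50.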

[4] = Cell Viability - HepG2 (AID 433; calls by dose curve;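 note: potency is the fitted concentration of half-maximal effect; potency for ATP loss meaning cytotoxicity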); details: qHTS
Outline: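 Cytotoxicity is scored as loss of intracellular ATP in HepG2 cells exposed to compounds for 40 h. Concentration-response curves, normalized to DMSO and 100 uM tamoxifen, give AC50 values.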

[5] = Cell Viability - MRC5 (AID 434; calls by dose curve;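 note: potency is the fitted concentration of half-maximal effect; cells exposed to compound for 40 hours at 37 °C; potency reflects cytotoxicity seen as loss of intracellular ATP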); details: MRC5 lung fibroblast viability, qHTS
Outline: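 qHTS cytotoxicity in human lung fibroblast MRC5 cells; 40 hr treatment, 37 °C; cellular ATP by luciferase luminescence; DMSO = 0%, 100 uM tamoxifen = 100% inhibition; Hill-fit AC50.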

[6] = Cell Viability - Mesenchymal (AID 546); details: mesenchymal cells viability, qHTS; series mostly up to 91.7 µM;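 note: cells exposed to compound for 40 hours before reading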
Outline: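 AC50 values reflect the drop in intracellular ATP in a human kidney mesenchymal line derived from normal glomeruli. Treatment lasts 40 hr at 37 °C in complete medium, and the signal comes from CellTiter-Glo luminescence.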

[7] = Cellular Toxicity (caspase-3) HepG2 (AID 654); details: HepG2 caspase-3 activation, luminescence, 0% = DMSO only, 100% = tamoxifen; series mostly up to 92.2 µM;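 note: cells exposed to compound for 16 hours before reading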
Outline: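 qHTS, HepG2, 1500 cells/well, complete medium; cpd 16 h 37 °C; Caspase-Glo 3/7, 20 min RT; lum. Norm: DMSO vs 100 uM tamoxifen; AC50 Hill fit.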

[8] = Cellular Toxicity (caspase-3) HUV-EC-C (AID 656); details: HUV-EC-C cells, caspase-3 activation (apoptosis), vehicle = 0, 100 µM tamoxifen = 100%; series mostly up to 92.2 µM;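 note: cells exposed to compound for 16 h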
Outline: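 Read-out: luminescence proportional to caspase 3/7 activity, measured 20 min after adding Caspase-Glo 3/7 reagent. Cells (HUV-EC-C) had received compound for 16 hr at 37°C. Increases relative to DMSO and 100 uM tamoxifen gave concentration-response AC50 values.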

[9] = Cellular Toxicity (caspase-3) BJ (AID 658); details: BJ fibroblasts, luminescence, normalized: DMSO 0%, staurosporine 100%; series mostly up to 91.7 µM;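 note: cells exposed to compound for 16 hours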
Outline: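 Readout: Caspase-Glo 3/7 luminescence increase in BJ cells after 16 hr treatment at 37 °C. Staurosporine and tamoxifen served as positive controls; AC50 values came from Hill modelling of data normalized to DMSO and 10 uM staurosporine.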

[10] = Cellular Toxicity (caspase-3) MRC-5 (AID 659); details: MRC-5 cells, luminescence, normalized: DMSO 0%, 10 µM staurosporine 100%; series mostly up to 91.7 µM;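 note: cells exposed to compound for 16 h at 37 °C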
Outline: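 Concentration-dependent caspase 3/7 activation is measured in human normal lung fibroblasts (MRC-5) following 16-hour treatment. AC50 values come from standard Hill-equation modeling of luminescence normalized to DMSO and 10 uM staurosporine.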

[11] = Cellular Toxicity (caspase-3) SK-N-SH (AID 661); details: SK-N-SH caspase-3 activation, qHTS; series mostly up to 91.7 µM;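 note: cells exposed to compound for 16 hours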
Outline: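 Caspase 3/7 activation is measured as a luminescence increase from aminoluciferin released by substrate cleavage in SK-N-SH cells after 16 hr compound treatment; values are AC50 from concentration-response curves.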

[12] = Cellular Toxicity (caspase-3) Hek293 (AID 664); details: HEK293 caspase-3 activation, DMSO = 0%, 100 µM tamoxifen = 100%; at 92.2 µM (top of the series);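 note: cells exposed to compound for 16 h at 37 °C before readout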
Outline: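 Activation of caspase-3/7 is measured as increased luminescence from cleaved peptide-aminoluciferin substrate in HEK293 cells treated 16 hours at 37 °C. AC50 values come from Hill-equation fits of concentration-response data.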

[13] = MultiTox-Fluor Cytotoxicity Assay - LYMP1-001 - Dead Cells (AID 946); details: LYMP1-001 lymphoblastoid cells, dead-cell protease fluorescence; series mostly up to 92.2 µM;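 note: cells exposed to compound for 16 h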
Outline: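 Seed 2500 LYMP1-001 cells/well, incubate 5 hr at 37 C; add compound, 16 hr at 37 C; add MultiTox-Fluor reagent, 60 min RT; read dead-cell fluorescence Ex/Em=485/520. Normalize to DMSO and 15 uM tetraoctylammonium bromide.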

[14] = Cell Viability - LYMP1-002 - Assay at 16 hr (AID 948); details: LYMP1-002 lymphoblastoid cell viability; series mostly up to 92.2 µM
Outline: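 Acute cytotoxicity is scored as a concentration-dependent fall in intracellular ATP in a human lymphoblastoid line (LYMP1-002) after 16 hr compound exposure at 37 C, measured by luciferase luminescence.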

[15] = MultiTox-Fluor Cytotoxicity Assay - LYMP1-002 - Live Cells (AID 955); details: LYMP1-002 lymphoblastoid live-cell protease fluorescence viability; series mostly up to 46.1 µM;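 note: cells exposed to compound for 16 hours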
Outline: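 Cytotoxicity in the human lymphoblastoid line LYMP1-002 is measured as loss of live-cell protease activity after 16 h treatment in complete culture medium. AC50 is derived from Hill-equation fits of qHTS concentration-response data.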

[16] = MultiTox-Fluor Cytotoxicity Assay - LYMP1-003 - Dead Cells (AID 961); details: LYMP1-003 lymphoblastoid cells, dead-cell protease fluorescence; series mostly up to 92.2 µM;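 note: cells exposed to compound for 16 h at 37 °C; nearly all actives have a fitted effect of over 70% in size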; note: potency is the fitted concentration of half-maximal effect
Outline: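 LYMP1-003 lymphoblastoid, 2500 cells/well, 5 hr settle then 16 hr cpd at 37 C; MultiTox-Fluor reagent 60 min RT; Ex/Em 485/520 dead-cell signal; norm. DMSO = 0%, 15 uM tetraoctylammonium bromide = 100%; Hill AC50.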

[17] = Cell Viability - LYMP2-016 (AID 984); details: LYMP2-016 lymphoblastoid cell viability, qHTS; series mostly up to 92.2 µM;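 note: cells exposed to compound for 24 hours at 37 °C; nearly all actives have a fitted effect of over 55% in size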
Outline: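 Acute toxicity in a Coriell human lymphoblastoid line is scored as loss of intracellular ATP over 24 h of treatment in complete medium. CellTiter-Glo signal is fitted across concentrations with the Hill equation to give AC50.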

[18] = Cell Viability - LYMP2-026 (AID 989); details: LYMP2-026 lymphoblastoid cell viability, qHTS; series mostly up to 92.2 µM;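 note: cells exposed to compound for 24 h at 37 °C; nearly all actives have a fitted effect of over 50% in size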
Outline: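 Concentration-dependent loss of intracellular ATP in human lymphoblastoid cells after 24 hr at 37 C, quantified by luciferase luminescence. AC50 derived from standard Hill equation.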

[19] = qHTS Assay for Identification of Small Molecule Inducers of Hypoxia Response (AID 2120; active = well fitted curve in the direction sought with a large enough effect in the signal ratio, with a control signal flat, not every such curve was filed as active; the % refers to the signal ratio); details: hypoxia response reporter cells, beta-lactamase ratio readout; series mostly up to 104 µM
Outline: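 Induction of beta-lactamase reporter activity was measured in CellSensor HRE-bla ME-180 cells after 17 h compound treatment at 37 degrees C, using CCF4 substrate and the 460nm/530nm emission ratio to derive AC50 values.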

[20] = target: Peroxisome proliferator-activated receptor alpha (Homo sapiens) (UniProt Q07869); experiment: qHTS assay for small molecule agonists of the peroxisome proliferator-activated receptor alpha (PPARalpha) signaling pathway (AID 651778); details: PathHunter PPARalpha complementation, chemiluminescence, 6 h; stronger effect = higher value
Outline: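 Chemiluminescence from complemented enzyme reported PPARalpha activation in cells after 6 hr of compound treatment at 37 C. The detection reagent was incubated for 60 min at room temperature, and compounds were scored as agonists.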

Chain of Peroxisome proliferator-activated receptor alpha (Homo sapiens) (Q07869 whole entry, looked up): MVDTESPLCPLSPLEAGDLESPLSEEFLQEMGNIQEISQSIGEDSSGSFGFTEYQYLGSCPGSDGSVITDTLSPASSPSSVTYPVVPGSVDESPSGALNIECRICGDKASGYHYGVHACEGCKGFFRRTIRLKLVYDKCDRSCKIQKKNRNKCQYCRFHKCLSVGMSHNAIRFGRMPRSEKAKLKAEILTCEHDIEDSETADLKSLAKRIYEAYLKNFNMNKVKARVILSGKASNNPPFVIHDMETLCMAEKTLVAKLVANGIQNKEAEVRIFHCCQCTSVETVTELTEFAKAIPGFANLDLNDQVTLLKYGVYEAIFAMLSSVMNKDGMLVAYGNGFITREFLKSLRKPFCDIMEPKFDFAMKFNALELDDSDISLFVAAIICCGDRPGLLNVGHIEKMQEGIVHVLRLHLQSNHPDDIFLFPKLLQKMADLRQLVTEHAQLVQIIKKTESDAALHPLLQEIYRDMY

Compound | Potency [1] [µM] | Potency [2] | Potency [3] [µM] | Potency [4] [µM] | Potency [5] [µM] | Potency [6] | outcome [7] | outcome [8] | outcome [9] | outcome [10] | Potency [11] | caspase-3 activation [12] [%] | outcome [13] | outcome [14] | outcome [15] | Potency [16] | Potency [17] | Potency [18] | Potency [19] | max response [20]
c1ccc(P(c2ccccc2)c2ccccc2)cc1 | > 92 | > 92 µM | > 92 | > 92 | > 92 | inactive | inactive | inactive | inactive | inactive | inactive | -0.936 | inactive | inactive | inactive | inactive | inactive | inactive | inactive | -4.42%
ClP(Cl)(Cl)(Cl)Cl | > 92 | > 92 µM | > 92 | > 92 | > 92 | inactive | inactive | inactive | inactive | inactive | inactive | -1.32 | inactive | inactive | inactive | inactive | inactive | inactive | inactive | 0.162%
O=S(=O)(Cl)c1ccccc1 | > 92 | > 92 µM | > 92 | > 92 | > 92 | inactive | inactive | inactive | inactive | inactive | inactive | -0.803 | inactive | inactive | inactive | inactive | inactive | inactive | inactive | -0.206% and -0.679%
Cc1ccc2c(C)cccc2c1 | > 92 | > 92 µM | > 92 | > 92 | > 92 | inactive | inactive | inactive | inactive | inactive | inactive | -1.38 | inactive | inactive | inactive | inactive | inactive | inactive | inactive | 3.14%
CCCN(CCC)c1c([N+](=O)[O-])cc(C(F)(F)F)cc1[N+](=O)[O-] | > 92 | > 92 µM | > 92 | > 92 | > 92 | inactive | inactive | inactive | inactive | inactive | inactive | 3.06 | inactive | inactive | inactive | inactive | inactive | inactive | inactive | 2.49% and -0.599%
[N-]=[N+]=[N-] | > 92 | > 92 µM | > 92 | > 92 | > 92 | inactive | inactive | inactive | inactive | inactive | inactive | -2.5 | inactive | inactive | inactive | inactive | inactive | inactive | inactive | -3.11%
Nc1c(Cl)cc([N+](=O)[O-])cc1Cl | > 92 | > 92 µM | > 92 | > 92 | > 92 | inactive | inactive | inactive | inactive | inactive | inactive | 6.24 | inactive | inactive | inactive | inactive | inactive | inactive | inactive | -4.31% and -1.23%
Brc1cccc(-c2ccccc2)c1 | > 92 | > 92 µM | > 92 | > 92 | > 92 | inactive | inactive | inactive | inactive | inactive | inactive | -1.08 | inactive | inactive | inactive | inactive | inactive | inactive | inactive | -1.43%
C=CC(=O)OCCN(C)C | > 92 | > 92 µM | > 92 | > 92 | > 92 | inactive | inactive | inactive | inactive | inactive | inactive | -0.126 | inactive | inactive | inactive | inactive | inactive | inactive | inactive | 10.1%
ClCC(Cl)Cl | > 92 | > 92 µM | > 92 | > 92 | > 92 | inactive | inactive | inactive | inactive | inactive | inactive | -0.541 | inactive | inactive | inactive | inactive | inactive | inactive | inactive | 4.99%
Cc1ccc(N)c(N)c1 | > 92 | 9.63 µM (active) | > 92 | > 92 | > 92 | inactive | inactive | inactive | inactive | inactive | inactive | 8.54 | inactive | inactive | inactive | 15.8 µM (active) | inactive | inactive | inactive | -2.85%
Oc1cccc(Cl)c1Cl | > 92 | > 92 µM | > 92 | > 92 | > 92 | inactive | inactive | inactive | inactive | inactive | inactive | 0.0996 | inactive | inactive | inactive | inactive | inactive | inactive | inactive | -2.6%
Clc1cccc(Cl)c1Cl | > 92 | > 92 µM | > 92 | > 92 | > 92 | inactive | inactive | inactive | inactive | inactive | inactive | -0.313 | inactive | inactive | inactive | inactive | inactive | inactive | inactive | -3.74% and -0.322%
Nc1ccc(Oc2ccc(N)cc2)cc1 | > 92 | > 92 µM | > 92 | > 92 | > 92 | inactive | inactive | inactive | inactive | inactive | inactive | -2.14 | inactive | inactive | inactive | inactive | inactive | inactive | inactive | -1.7% and -2.66%
CCCCCC[N+](=O)[O-] | > 92 | > 92 µM | > 92 | > 92 | – | inactive | inactive | inactive | inactive | inactive | inactive | -0.935 | inactive | inactive | inactive | inactive | inactive | inactive | inactive | 6.24%
